Assay results reported in PubChem BioAssay (Tox21).
Where “and” joins values, the source holds several entries; their conditions need not be identical. Identical values can stand only once. Results filed as inconclusive are left out. Calls of active or inactive are those of the source. Unless noted, the call rests on the fitted dose curve; in most records, active means well fitted curve in the direction sought with a large enough effect in the repeat runs; inconclusive means weak or mixed curves; inactive means no such curve, though single readings can be large; an effect the other way counts as inactive or inconclusive.

What was measured:
[1] = qHTS assay to identify small molecule agonists of the vitamin D receptor (VDR) signaling pathway - cell viability counter screen (AID 743224); further: series mostly up to about 63 µM; on the % scale 0 is the no-effect control and ±100 the full control effect; nearly all actives have a fitted effect of over 50% in size
Procedure, shortened: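 Here cell health was gauged by luminescent ATP detection (CellTiter-Glo, 30 min RT) in VDR-bla cells that had been incubated with test compounds for 16 h at 37C and 5% CO2.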

[2] = qHTS assay to identify small molecule antagonists of the vitamin D receptor (VDR) signaling pathway - cell viability counter screen (AID 743225); further: on the % scale 0 is the no-effect control and ±100 the full control effect; nearly all actives have a fitted effect of over 50% in size
Procedure, shortened: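 Compounds were pinned onto VDR-bla HEK 293T cells together with 1-alpha,25-dihydroxyvitamin D3 at 3 nM final. After 16 h at 37C and 5% CO2 plus the reporter readout, cell viability was measured by CellTiter-Glo luminescence (30 min, room temperature).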

[3] = qHTS assay to identify small molecule agonists of the NFkB signaling pathway (AID 1159509; active means well fitted curve in the direction sought with a large enough effect in the signal ratio in the repeat runs, not every such curve was filed as active; the % refers to the signal ratio; further: series mostly up to about 61 µM; on the % scale 0 is the no-effect control and ±100 the full control effect)
Procedure, shortened: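 NFkB-bla ME-180 cells carry a beta-lactamase reporter under an NF-kB response element. They were plated overnight, then exposed to compounds for 5 h at 37 C. Read-out is LiveBLAzer FRET after 1.5 hr at room temperature (405 nm excitation; 460/530 nm emission).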

[4] = qHTS assay to identify small molecule agonists of the NFkB signaling pathway - cell viability counter screen (AID 1159515; calls by dose curve; further: series mostly up to about 61 µM; on the % scale 0 is the no-effect control and ±100 the full control effect; nearly all actives have a fitted effect of over 55% in size)
Procedure, shortened: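 5 hr compound treatment of NFkB-bla ME-180 cells (2,000/well, seeded overnight beforehand), followed by reporter substrate for 1.5 hr. CellTiter-Glo added afterward; luminescence after 30 min RT.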

[5] = qHTS assay to identify small molecule agonists of the endoplasmic reticulum stress response signaling pathway (AID 1159516; active means well fitted activation curve with a large enough effect in the signal ratio in the repeat runs, not every such curve was filed as active; the % refers to the signal ratio; further: on the % scale 0 is the no-effect control and ±100 the full control effect)
Procedure, shortened: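 Reporter HeLa cells (ESRE-beta-lactamase) underwent 5 hr compound incubation at 37 C and 5% CO2 in quantitative HTS format. Detection followed 2 hr of FRET substrate loading at room temperature.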

[6] = qHTS assay to identify small molecule agonists of the endoplasmic reticulum stress response signaling pathway - cell viability counter screen (AID 1159517; calls by dose curve;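 further: HeLa cells carrying an ER stress response element beta-lactamase reporter; series mostly up to about 61 µM; on the % scale 0 is the no-effect control and ±100 the full control effect; nearly all actives have a fitted effect of over 50% in size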)
Procedure, shortened: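 ESRE-bla HeLa cells, 1,500 per well, seeded overnight then treated with compounds for 5 hr at 37 C. After the beta-lactamase read, viability in the same wells is measured by CellTiter-Glo luminescence after 30 min at room temperature.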

[7] = target: Nuclear receptor ROR-gamma (Homo sapiens) (UniProt P51449); assay: qHTS assay to identify small molecule antagonists of the retinoid-related orphan receptor gamma (ROR-gamma) signaling pathway (AID 1159521;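 further: CHO cells with doxycycline inducible ROR-gamma driving an RORE luciferase reporter; top concentration of the series differs between compounds; on the % scale 0 is the no-effect control and ±100 the full control effect; nearly all actives have a fitted effect of over 50% in size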)
Procedure, shortened: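 Test compounds were applied to Tet-on RORγ CHO cells 2 h ahead of doxycycline hyclate (1 uM final). Luciferase reporter activity was quantified by luminescence after 16 h at 37 C and 5% CO2.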

[8] = qHTS assay to identify small molecule agonists of the AP-1 signaling pathway - cell viability counter screen (AID 1159525; calls by dose curve; further: nearly all actives have a fitted effect of over 55% in size)
Procedure, shortened: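 AP-1-bla ME-180 cells in Opti-MEM with 0.5% dialyzed FBS, compound exposure 5 h at 37 C in 15-point titration. Viability read in the same wells as ATP content by CellTiter-Glo luminescence, normalised to tetra-n-octylammonium bromide and DMSO controls.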

[9] = qHTS assay to identify small molecule agonists of the AP-1 signaling pathway (AID 1159526; calls by dose curve; further: on the % scale 0 is the no-effect control and ±100 the full control effect)
[10] = target: Retinoic acid receptor RXR-alpha (Homo sapiens) (UniProt P19793); assay: qHTS assay to identify small molecule agonists of the RXR signaling pathway (AID 1159527; calls by dose curve; further: on the % scale 0 is the no-effect control and ±100 the full control effect; nearly all actives have a fitted effect of over 35% in size)
Chain of Retinoic acid receptor RXR-alpha (Homo sapiens) (P19793 whole entry, looked up): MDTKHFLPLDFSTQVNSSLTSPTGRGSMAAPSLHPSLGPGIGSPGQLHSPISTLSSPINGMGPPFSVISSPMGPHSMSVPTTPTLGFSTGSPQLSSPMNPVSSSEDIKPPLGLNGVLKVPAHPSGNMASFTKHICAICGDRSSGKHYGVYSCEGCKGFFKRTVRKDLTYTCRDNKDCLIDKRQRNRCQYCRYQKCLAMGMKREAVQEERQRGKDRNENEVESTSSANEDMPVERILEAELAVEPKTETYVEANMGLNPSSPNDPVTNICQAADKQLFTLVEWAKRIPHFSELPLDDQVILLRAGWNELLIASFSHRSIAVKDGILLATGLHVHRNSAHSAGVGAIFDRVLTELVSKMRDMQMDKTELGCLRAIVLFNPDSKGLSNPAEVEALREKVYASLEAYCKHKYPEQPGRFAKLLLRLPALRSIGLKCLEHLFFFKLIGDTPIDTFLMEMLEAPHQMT
Procedure, shortened: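 Using 9-cis retinoic acid as the reference agonist, chemicals were tested in HEK 293T cells […] for 16 hr; substrate loading lasted 2 hr at room temperature.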

[11] = qHTS assay to identify small molecule agonists of the RXR signaling pathway - cell viability counter screen (AID 1159529)
Procedure, shortened: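 Compounds dissolved in DMSO were pinned onto HEK 293T cells carrying a beta-lactamase reporter under RXR-alpha control and incubated 16 hr. Cytotoxicity was then quantified by CellTiter-Glo luminescence.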

[12] = qHTS assay to identify small molecule antagonists of the retinoid acid receptor (RAR) signaling pathway - cell viability counter screen (AID 1159551); further: on the % scale 0 is the no-effect control and ±100 the full control effect; nearly all actives have a fitted effect of over 35% in size
Procedure, shortened: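 Seed C3RL4 cells; next day add compound, then retinol to 1 uM final; incubate 6 h at 37 C; add CellTiter-Glo; read luminescence after 30 min at RT.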

[13] = qHTS assay to identify small molecule antagonists of the retinoic acid receptor (RAR) signaling pathway (AID 1159552)
Procedure, shortened: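 Test chemicals and DMSO controls were pin-transferred onto C3RL4 cells a day after seeding; retinol (1 uM final) followed at once. Luminescent reporter output was quantified after 6 hr of co-incubation and 30 min with detection reagent.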

[14] = qHTS assay to identify small molecule agonists of the retinoic acid receptor (RAR) signaling pathway (AID 1159553); further: potency means the concentration at half of the fitted maximal effect
Procedure, shortened: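 Activation of retinol signaling was monitored via a RARE luciferase reporter in C3RL4 cells. After 6 hr compound treatment at 37 C, detection reagent was added for 30 min at room temperature before luminescence reading.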

[15] = qHTS assay to identify small molecule antagonists of the estrogen related receptor (ERR) signaling pathway - cell viability counter screen (AID 1224818);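 further: series mostly up to about 46 µM; viability measured after 17.5 h of compound exposure; on the % scale 0 is the no-effect control and ±100 the full control effect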
Procedure, shortened: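 In the same ERR cell assay, compound-treated wells (17.5 h, 37 C) were multiplexed with a fluorogenic viability reagent, CellTiter-Fluor, read after 30 min to flag cytotoxic substances.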

[16] = qHTS assay to identify small molecule antagonists of the estrogen related receptor signaling pathway with the pleiotropic PPARgamma coactivator (PGC) cell viability counter screen (AID 1224822)
Procedure, shortened: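 Compounds in DMSO, with positive and negative controls, were applied to PGC/ERR cells (2,000/well) and left 17.5 h at 37 C before CellTiter-Fluor detection.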

[17] = qHTS assay to identify small molecule antagonists of the retinoid-related orphan receptor gamma (ROR-gamma) signaling pathway - cell viability counter screen (AID 1159520)
Procedure, shortened: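 Tet-on ROR gamma CHO cells were given compounds for 2 hr, then doxycycline hyclate at 1 uM final, and incubated 16 hr at 37 C. Viability was measured as ATP content by CellTiter-Glo luminescence.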

[18] = qHTS assay to identify small molecule antagonists of the estrogen related receptor (ERR) signaling pathway (AID 1224819)
Procedure, shortened: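 qHTS in ERR cells, 2,000/well, 1536 format. Cpd (DMSO) added after 6 h settle, 18 h 37 C. One-Glo luminescence, 30 min RT.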

[19] = qHTS assay to identify small molecule agonists of the estrogen related receptor (ERR) signaling pathway (AID 1224820); further: on the % scale 0 is the no-effect control and ±100 the full control effect
Procedure, shortened: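 ERR reporter cell line (from NTP), 2,000 cells/well, incubated 6 h before compound addition, then 18 h at 37 C. Luminescence measured 30 min after One-Glo reagent at room temperature.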

[20] = test system: estrogen-related receptor alpha (ERRalpha) with PGC-1alpha coactivator, human; assay: qHTS assay to identify small molecule antagonists of the estrogen related receptor signaling pathway with the pleiotropic PPARgamma coactivator (PGC) (AID 1224821; calls by dose curve)
Procedure, shortened: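 PGC/ERR reporter cell line, plated 6 h before compound addition, then exposed 18 h at 37 °C. Luciferase activity read by luminescence 30 min after One-Glo addition; decrease indicates antagonism.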

NCCCNCCSP(=O)(O)O
inactive: activity change, negative = cytotoxicity [1] 6.38% [at 13.2 µM] | viability change, negative = cytotoxic [2] 2.84% [at 6.95 µM] | activation [3] 0.134% [at 6.95 µM] | activity, negative = cytotoxic [4] 0.56% [at 6.95 µM] | activation [5] 0.0202% [at 6.95 µM] | activity change, negative = cytotoxicity [6] 10.1% [at 6.95 µM] | activity change, negative = inhibition [7] 18.8% [at 8.39 µM] | viability change, negative = cytotoxic [8] -1.42% [at 6.97 µM] | activation [9] -2.28% [at 6.97 µM] | activation [10] 10.3% [at 6.98 µM] | activity change, negative = cytotoxicity [11] 8.34% [at 6.97 µM] | activity change, negative = cytotoxicity [12] 1.85% [at 8.39 µM] | activity, negative = inhibition [13] 8.45% [at 8.39 µM] | activation [14] -0.783% [at 8.36 µM] | outcome [15] | outcome [16]

CCCc1cc(C(N)=S)ccn1
inactive: Potency [2] | outcome [3] | outcome [4] | outcome [5] | outcome [6] | outcome [17] | Potency [7] | Potency [8] | outcome [9] | Potency [10] | Potency [11] | outcome [12] | Potency [13] | Potency [14]

COC(=O)NN
inactive: Potency [1] | Potency [2] | outcome [3] | outcome [4] | outcome [5] | outcome [6] | Potency [7] | Potency [8] | outcome [9] | Potency [10] | Potency [11] | outcome [12] | Potency [13] | Potency [14]

Cc1[nH]c(=O)c(C#N)cc1-c1ccc2nccn2c1
inactive: Potency [1] | Potency [2] | outcome [3] | outcome [4] | outcome [5] | outcome [17] | Potency [7] | Potency [8] | outcome [9] | Potency [10] | Potency [11] | outcome [12] | Potency [13] | Potency [14] | outcome [15] | outcome [16]

O=c1cc(-c2ccccc2)oc2ccccc12
inactive: Potency [1] | Potency [2] | outcome [3] | outcome [4] | outcome [5] | outcome [6] | outcome [17] | Potency [8] | outcome [9] | Potency [11] | outcome [12] | Potency [13] | outcome [15] | outcome [16]
active: Potency [14] 3.44 µM and 858 nM

CC(=O)OC/C=C(\C)CC/C=C(\C)CCC=C(C)C
inactive: Potency [2] | outcome [3] | outcome [4] | outcome [5] | outcome [6] | outcome [17] | Potency [7] | Potency [8] | outcome [9] | Potency [10] | Potency [11] | outcome [12] | Potency [13]

COCCc1ccc(OCC(O)CNC(C)C)cc1 (stereo not given)
inactive: Potency [1] | Potency [2] | outcome [3] | outcome [4] | outcome [5] | outcome [6] | outcome [17] | Potency [8] | outcome [9] | Potency [10] | Potency [11] | outcome [12] | Potency [14] | outcome [15] | outcome [18] | outcome [19] | outcome [20] | outcome [16]

NS(=O)(=O)c1ccc(C(=O)O)cc1
inactive: Potency [1] | Potency [2] | outcome [3] | outcome [4] | outcome [5] | outcome [6] | Potency [7] | Potency [8] | outcome [9] | Potency [10] | Potency [11] | outcome [12] | Potency [13] | Potency [14]
